{
  "source": "paper PMC4552634",
  "about": "“A New Set of Chemical Starting Points with Plasmodium falciparum Transmission-Blocking Potential for Antimalarial Drug Discovery” (PLoS ONE, 2015)",
  "note": "Screen size: about 13,000 compounds; about 3,200 (25%) showed an effect of 50% or more. This is one part of the list.",
  "data": [
    {"system": "P. falciparum stage V gametocytes", "design": "BacTiter-Glo ATP luminescence viability of purified stage V gametocytes in 384-well plates, per cent inhibition versus DMSO", "conditions": "48 h, 5 µM; inhibitor", "units": {"% Inhibition": "%"}, "values": [
      {"compound": "CCOC(=O)CCCOc1cc(Cc2cnc(N)nc2N)cc(OC)c1OC", "note": "[TCMDC-137356]", "% Inhibition": 44.1},
      {"compound": "Cc1cccc2[nH]c(-c3ccc(-c4ccc(NC(=O)Nc5ccc(Cl)cc5)cc4)cc3)nc12", "note": "[TCMDC-133184]", "% Inhibition": -26.89},
      {"compound": "Cc1cc(Nc2ncc(C#N)c(Nc3ccccc3C(N)=O)n2)ccc1N1CCN(C)CC1", "note": "[TCMDC-134115]", "% Inhibition": 104.7},
      {"compound": "O=S(=O)(c1cccc(F)c1)c1ccc(Nc2ncnc3cc(Br)sc23)cc1Cl", "note": "[TCMDC-135626]", "% Inhibition": 18.51},
      {"compound": "CC(=O)Nc1cccc(/C=C/C(=O)N2CCC(N3CCCCC3)CC2)c1", "note": "[TCMDC-141128]", "% Inhibition": 9.67},
      {"compound": "COc1ccc2nc(N=C3NC4(c5ccccc5)NC(=Nc5nc6ccc(OC)cc6[nH]5)NC4(c4ccccc4)N3)[nH]c2c1", "note": "(stereo not drawn) [TCMDC-139632]", "% Inhibition": -5.623},
      {"compound": "CC(C)C(C(=O)n1cc2c(ccc3nc(N)nc(N)c32)n1)C(C)C", "note": "[TCMDC-137334]", "% Inhibition": -12.47},
      {"compound": "COc1ccc2ncc(Cl)c(CCN3CCC(NCc4ccc5c(n4)NC(=O)CS5)CC3)c2c1", "note": "[TCMDC-141807]", "% Inhibition": -3.776},
      {"compound": "C=CCNC(=O)C(C)c1ccc2cc(OC)ccc2c1", "note": "(stereo not shown) [TCMDC-132021]", "% Inhibition": 24.74},
      {"compound": "CN(C)CCOc1cccc(NC(=O)Nc2ccc(-c3ccccc3)cc2)c1", "note": "[TCMDC-139537]", "% Inhibition": 22.41},
      {"compound": "CCCCOc1ccc(C(=O)C(CCC(CNC(C)(C)C)C(=O)c2ccc(OCCCC)cc2)CNC(C)(C)C)cc1", "note": "(stereo not shown) [TCMDC-124120]", "% Inhibition": 110.6},
      {"compound": "Cc1cc(C)c(NC(=O)N2CCCN(CCCCCNC(=O)/C=C/c3ccc(Cl)c(Cl)c3)CC2)c(C)c1", "note": "[TCMDC-135753]", "% Inhibition": 28.16},
      {"compound": "COc1ccc(C(=O)C2CC2CN(C)CCC(O)c2ccc(Cl)c(Cl)c2)cc1", "note": "(stereo not shown) [TCMDC-136792]", "% Inhibition": -25.71},
      {"compound": "O=C(O)C(F)(F)F.OC1CCCN(Cc2ccc(-c3ccc(-c4nc5cc(F)ccc5[nH]4)cc3)cc2)C1", "note": "(stereo not shown) [TCMDC-133833]", "% Inhibition": -10.21},
      {"compound": "C=C1N(C)c2cc([N+](=O)[O-])c(N)cc2C1(C)C", "note": "[TCMDC-125319]", "% Inhibition": -63.8},
      {"compound": "CN(C)c1nc(NCc2ccccc2)nc(N/N=C/c2cc([N+](=O)[O-])ccc2O)n1", "note": "[TCMDC-124126]", "% Inhibition": 65.13},
      {"compound": "Cc1cc(N[C@@H](Cc2ccccc2)C(=O)Nc2ccccc2)nc(Nc2ccccc2)n1", "note": "[TCMDC-134736]", "% Inhibition": -2.834},
      {"compound": "CC(C)CCN1CCCN(Cc2cccc(NC(=O)c3ccc(Cl)c(Cl)c3)c2)CC1", "note": "[TCMDC-141827]", "% Inhibition": 68.73},
      {"compound": "O=C(N[C@@H](Cc1cc(F)cc(F)c1)[C@H](O)CNCc1cccc(C(F)(F)F)c1)c1cc(C2CCCC2)cc(N2CCCC2=O)c1", "note": "[TCMDC-134677]", "% Inhibition": 4.624},
      {"compound": "CC(C)COc1ccc(Cl)cc1Cc1nc(-c2nc3nc(N4CCN(C)CC4)ccc3[nH]2)cs1", "note": "[TCMDC-136876]", "% Inhibition": 6.698},
      {"compound": "O=C1c2ccccc2CN1CCCN1CCC(Oc2ccc(F)cc2)CC1", "note": "[TCMDC-141252]", "% Inhibition": -41.1},
      {"compound": "O=C(O)C1CC(=O)N(c2ccc(Cl)cc2)C1", "note": "(stereo not drawn) [TCMDC-125862]", "% Inhibition": 2.166},
      {"compound": "CCn1c(-c2nonc2N)nc2c(-c3cccc(NC(=O)Nc4cccc(C#N)c4)c3)ncc(OCCCN)c21", "note": "[TCMDC-136195]", "% Inhibition": 98.06},
      {"compound": "CCNc1cc(C(=O)N[C@@H](Cc2ccccc2)[C@H](O)CNCCc2ccccc2)cc(N2CCCC2=O)c1", "note": "[TCMDC-141682]", "% Inhibition": 21.5},
      {"compound": "Cc1noc(C)c1-c1cccc(CNCc2ccc(-c3ccc(-c4nc5cccc(C)c5[nH]4)cc3)cc2)c1.O=C(O)C(F)(F)F", "note": "[TCMDC-133061]", "% Inhibition": -10.97},
      {"compound": "O=C(NCCc1ccccc1)N(Cc1ccccc1-c1cccc(CNCc2ccc3c(c2)OCO3)c1)C1CCN(Cc2ccccc2)CC1", "note": "[TCMDC-140614]", "% Inhibition": 15.63},
      {"compound": "Cc1cccc2nc(-c3cccc(-c4cccc(C(=O)NCc5nccn5C)c4)c3)[nH]c12", "note": "[TCMDC-132355]", "% Inhibition": -47.29},
      {"compound": "COc1cc2c(cc1OC)C(C(=O)Nc1ccc(C(F)(F)F)cc1)C(c1cccs1)N(C)C2=O", "note": "(stereo not drawn) [TCMDC-123797]", "% Inhibition": 62.6},
      {"compound": "COc1cc(C)ccc1S(=O)(=O)N1CCCCC(c2ccc(C(F)(F)F)cc2)=N1", "note": "[TCMDC-134533]", "% Inhibition": 19.73},
      {"compound": "CCCCCCCN(Cc1ccc(OC(C)(C)C(=O)OCC)cc1)C(=O)Nc1ccccc1OCC", "note": "[TCMDC-137534]", "% Inhibition": 46.34},
      {"compound": "Cl.Nc1ccnc2ccc(OCCCCCCc3ccccc3)cc12", "note": "[TCMDC-139072]", "% Inhibition": -2.454},
      {"compound": "Cc1cc(NC(=O)c2ccsc2)ccc1OC1CCN(Cc2ccc(F)cc2)CC1", "note": "[TCMDC-133742]", "% Inhibition": 4.453},
      {"compound": "CCCCCCCCc1[nH]c(C)c(Br)c(=O)c1Br", "note": "[TCMDC-137433]", "% Inhibition": 43.41},
      {"compound": "CCCN(Cc1nnc(-c2cccs2)o1)C(=O)CSc1nnnn1-c1ccc(C)c(C)c1", "note": "[TCMDC-125240]", "% Inhibition": 7.835},
      {"compound": "CN(C(=O)C(C)(C)Oc1ccc(Cl)cc1)C1CCN(CCCCCNC(=O)/C=C/c2ccc(Cl)c(Cl)c2)CC1", "note": "[TCMDC-139990]", "% Inhibition": 51.05},
      {"compound": "O=C1NC(=O)C(c2cccc(NC(=O)c3ccncc3)c2)=C1c1ccccc1", "note": "[TCMDC-140924]", "% Inhibition": 2.839},
      {"compound": "COc1ccc(C(=O)Cn2nc(-c3ccc(Cl)cc3)ccc2=O)c(OC)c1", "note": "[TCMDC-135946]", "% Inhibition": -6.888},
      {"compound": "c1ccc(COc2ccc(C3CCCCC3)cc2)nc1", "note": "[TCMDC-131330]", "% Inhibition": 8.048},
      {"compound": "CN(C)c1cccc2c1nc(-c1ccco1)n2CC1CCCN1", "note": "(stereo not shown) [TCMDC-133408]", "% Inhibition": -1.299},
      {"compound": "CCCCCCCc1cc(O)c2c3c(c(=O)oc2c1)CN(C)CC3", "note": "[TCMDC-124145]", "% Inhibition": 8.32},
      {"compound": "COc1ccc(CNCc2ccc(-c3ccc(-c4nc5cc(F)ccc5[nH]4)cc3)cc2)cc1.O=C(O)C(F)(F)F", "note": "[TCMDC-132725]", "% Inhibition": -52.38},
      {"compound": "OC(CNc1ccnc(Nc2cccc(OCCCN3CCOCC3)c2)n1)c1ccccc1", "note": "(stereo not shown) [TCMDC-136465]", "% Inhibition": 23.11},
      {"compound": "COCc1ccccc1C(=O)NCCOc1cc(C)cc(C)c1", "note": "[TCMDC-134843]", "% Inhibition": -15.71},
      {"compound": "COc1cc2ccccc2c(OC)c1CNCCCCCCNCc1c(OC)cc2ccccc2c1OC", "note": "[TCMDC-137843]", "% Inhibition": 116.8},
      {"compound": "Cc1[nH]c(C)c(-c2ccc(OCc3cc(F)cc(F)c3)nc2)c(=O)c1Br", "note": "[TCMDC-135683]", "% Inhibition": 58.89},
      {"compound": "COc1ccc(Nc2ncc(OC)c(Nc3ccccc3C(N)=O)n2)cc1N1CCN(C)CC1", "note": "[TCMDC-134149]", "% Inhibition": 9.949},
      {"compound": "Cc1ccc(Nc2nc(N/N=C/c3cc4c(cc3Br)OCO4)nc(Nc3ccc([N+](=O)[O-])cc3)n2)cc1C", "note": "[TCMDC-124185]", "% Inhibition": 19.94},
      {"compound": "O=C(NC1CCN(Cc2ccccc2)CC1)c1cc(C(=O)NC2CCN(Cc3ccccc3)CC2)cc(C(=O)NC2CCN(Cc3ccccc3)CC2)c1", "note": "[TCMDC-124568]", "% Inhibition": 67.11},
      {"compound": "Cc1[nH]c(C)c([N+](=O)[O-])c(=O)c1-c1ccc(Oc2ccc(OC(F)(F)F)cc2)cc1", "note": "[TCMDC-135555]", "% Inhibition": -1.899},
      {"compound": "CCCCCCCN1C2CCC1CC(CCOc1ccnc3ccc(OC)cc13)C2", "note": "(stereo not shown) [TCMDC-139275]", "% Inhibition": 73.47},
      {"compound": "CCCCCOc1ccc(NC2=CC(=O)C(=O)c3ccccc32)cc1", "note": "[TCMDC-125724]", "% Inhibition": -1.294},
      {"compound": "O=C(NC1CCCCC1)N(Cc1ccc(-c2ccc(CNC3CCCC3)cc2)cc1)C1CCN(Cc2ccccc2)CC1", "note": "[TCMDC-140639]", "% Inhibition": 105.2},
      {"compound": "CCCCCCNC(=O)C1Cc2c([nH]c3ccc(Br)cc23)C2(CCN(CCc3ccccc3)CC2)N1", "note": "(stereo not shown) [TCMDC-141182]", "% Inhibition": -10.63},
      {"compound": "ON=C1CCc2cc(-c3nc(-c4cccc(OCCNCc5ccc(F)cc5)c4)[nH]c3-c3ccncc3)ccc21", "note": "[TCMDC-141188]", "% Inhibition": 20.84},
      {"compound": "CCN(C)c1cc(C(=O)N[C@@H](Cc2ccccc2)[C@H](O)CNC(C)(C)c2cccc(OC)c2)cc(N2CCCC2=O)c1", "note": "[TCMDC-134529]", "% Inhibition": 28.65},
      {"compound": "CC[C@H]1CN2CC[C@H]1C[C@@H]2[C@@H](OC(=O)c1ccc(Cl)cc1)c1ccnc2ccc(OC)cc12", "note": "[TCMDC-125492]", "% Inhibition": -10.63},
      {"compound": "CN1CCN(CCCN(Cc2ccc(-c3ccc(CNCc4ccc5c(c4)OCO5)cc3)cc2)C(=O)Nc2ccccc2)CC1", "note": "[TCMDC-140607]", "% Inhibition": 58.83},
      {"compound": "O=C(NC1CCC1)C1CCN(C(c2ccc(Cl)cc2)c2ccc(Cl)cc2)CC1", "note": "[TCMDC-135520]", "% Inhibition": 57.43},
      {"compound": "CCC(C(=O)Nc1cc(=O)[nH]c2nc(-c3ccco3)nn12)c1ccccc1", "note": "(stereo not shown) [TCMDC-125323]", "% Inhibition": -11.89},
      {"compound": "Cc1ccc(C(=O)Nc2cccc(CN3CCCN(Cc4ccc(O)cc4)CC3)c2)s1", "note": "[TCMDC-141858]", "% Inhibition": 30.58},
      {"compound": "CNC(=O)Cc1ccc(C(=O)Nc2cccc(-c3csc(-c4nc5ccccc5[nH]4)c3)c2)cc1", "note": "[TCMDC-132395]", "% Inhibition": -10.74},
      {"compound": "Cc1cc(F)ccc1-c1nc(Nc2ccncc2)c2ccn(C)c2n1", "note": "[TCMDC-141231]", "% Inhibition": -13.59},
      {"compound": "CCCCN(Cc1cccc(C(F)(F)F)c1Cl)c1ccc(C(O)(C(F)(F)F)C(F)(F)F)cc1", "note": "[TCMDC-135213]", "% Inhibition": -4.716},
      {"compound": "C[C@H](Cc1ccc(CCc2ccc(C[C@@H](C)NC[C@H](O)c3cccc(Cl)c3)cc2)cc1)NC[C@H](O)c1cccc(Cl)c1", "note": "[TCMDC-131551]", "% Inhibition": 114.3},
      {"compound": "O=C(O)C(F)(F)F.c1ccc(CNCc2ccc(-c3ccc(-c4nc5ccccc5[nH]4)cc3)cc2)cc1", "note": "[TCMDC-132711]", "% Inhibition": -28.39},
      {"compound": "Cc1cc(N2CCCC2)nc(Nc2ccc(NC(=O)c3ccc4c(c3)OCO4)cc2)n1", "note": "[TCMDC-124955]", "% Inhibition": -35.01},
      {"compound": "CCC(C)c1ccc(Nc2nc(C)cc(N(CC)CCCN3CCCCC3)n2)cc1", "note": "(stereo not shown) [TCMDC-132456]", "% Inhibition": -18.05}
    ]}
  ]
}
